From PubChem BioAssay (NCI) come the findings set out here.

This is part of a sample that, as a whole, favours compounds with a hit. Of some 83,000 tested, about 20% had one in any assay.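 In brief: 96-well plates, 48 h treatment, single concentration, percent growth endpoint.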 A number with no mark means an inactive call. Activity calls are given as the source filed them. Rule for the calls: active = growth percent below 10; inactive = the rest.

Assay in all cases: NCI-60 one-dose screen, 48 h (100 = growth as untreated, 0 = no growth, -100 = all killed)
What all share (details): 10 µM unless noted

The subject of experiment [1] is MOLT-4 leukemia.
For experiment [2], the system named is SR leukemia.
Experiment [3] relates to RPMI-8226 leukemia.
Experiment [4] concerns OVCAR-8 ovarian.
Experiment [5] deals with OVCAR-5 ovarian.
The test system of experiment [6] is OVCAR-4 ovarian.
Experiment [7] has as its system SK-OV-3 ovarian.
In experiment [8] the test system is IGROV1 ovarian.
Experiment [9] has as its system OVCAR-3 ovarian.
In experiment [10] the test system is HS 578T breast.
Experiment [11] concerns NCI/ADR-RES ovarian.
Experiment [12] relates to T-47D breast.
Experiment [13] concerns BT-549 breast.
The subject of experiment [14] is MDA-MB-435 melanoma.
Experiment [15] has as its system SW-620 colon.
The test system of experiment [16] is MCF7 breast.
Experiment [17] has as its system HCT-116 colon.
The subject of experiment [18] is HCC-2998 colon.
In experiment [19] the test system is KM12 colon.

Turning to `CN1C(=O)C(=Cc2cn(CCCCCCn3c4ccccc4c(=O)c4ccccc43)c3ccccc23)C(=O)N(C)C1=O`, the growth was 97.5% in [1]; 77% in [2]; 103% in [3]; 95.2% in [4]; 77% in experiment [5]; 95.2% in experiment [6]. In addition, the growth was 87% in experiment [7]; 90.5% in experiment [8]; 102% in [9]; 101% in experiment [10]; 90.7% in [11]; 75% in experiment [12]. Besides, the growth is 91.2% in experiment [13]; 107% in [14]; 103% in [15]; 81.1% in [16]; 85.5% in [17]; 99.4% in experiment [18]. Also, the growth in experiment [19] was 98.7%.
Take `COC(=O)C12CC(NC(=O)c3csc([C@@H](C[C@H](C(C)C)N(C)C(=O)[C@@H](NC(=O)[C@H]4CCCCN4C)C(C)C)OC(C)=O)n3)(C1)C2`: the growth in experiment [1] is 14.3%; in experiment [2], 15.2%; in experiment [3], 17.8%; in [4], 24.8%; in [5] it was 46.8%; in experiment [6], 50.4%. For the same molecule, the growth in experiment [7] is 13.2%; in experiment [8], 19.3%; in experiment [9], -17.5% (active); in experiment [10], 35.3%; in experiment [11], -4.67% (active); in experiment [12] it was 75.2%. The growth in experiment [13] was -25.8% (active); in experiment [14], -43.7% (active); in experiment [15] it was 27.4%; in experiment [16] it was 15.4%; in experiment [17] it was 4.37% (active); in experiment [18], 10.4%. For the same molecule, the growth in experiment [19] was 11.1%.
On to `CC[C@]12C=CCN3CC[C@]4(C(=C(C(=O)OC)C1)Nc1cc(OC)c(OC(C)=O)cc14)[C@@H]32`, for which the growth was 9.7% (active) in experiment [1]; 7.64% (active) in experiment [2]; 7.27% (active) in [3]; 5.97% (active) in experiment [4]; 43% in [5]; 38.6% in experiment [6]. The growth in experiment [7] is 2.29% (active); in experiment [8], 26.3%; in experiment [9], 14.1%; in experiment [10], 46.7%; in [11] it was 9.28% (active); in experiment [12], 51.4%. Further, the growth in experiment [13] is 3.35% (active); in [14], 3.75% (active); in experiment [15], 15.8%; in experiment [16] it was 13.1%; in [17], 12%; in [18], 12.8%. Moreover, the growth in [19] was 9.09% (active).
For the molecule `CCCOC(=O)N[C@H]1CCc2c(Br)c(OC)c(OC)c(OC)c2-c2ccc(SC)c(=O)cc21`, the growth was 10.7% in experiment [1]; 3.3% (active) in [2]; -9.16% (active) in experiment [3]; 13.4% in [4]; 36.7% in [5]; 32.6% in [6]. Moreover, the growth in [7] is 40.8%; in experiment [8] it was 10.9%; in experiment [9] it was -16.8% (active); in experiment [10], 1.06% (active); in experiment [11] it was 10.4%; in experiment [12], 51.5%. Further, the growth is 2.53% (active) in [13]; -49.4% (active) in experiment [14]; 15.3% in experiment [15]; 10% in experiment [16]; -12.6% (active) in [17]; 16.2% in experiment [18]. Further, the growth in experiment [19] is -15.7% (active).
For the molecule `COc1cc(/C=C\c2cc(OC)c(OC)c(OC)c2)cc(NS(=O)(=O)c2cccc(Cl)c2)c1OC`, the growth in [1] was 9.29% (active); in [2], 10.6%; in experiment [3], 18.1%; in experiment [4], 18.2%; in [5], 19.5%; in experiment [6], 37.4%. Further, the growth was 16.9% in experiment [7]; 26.3% in [8]; -36.3% (active) in experiment [9]; 45.4% in experiment [10]; 7.73% (active) in experiment [11]; 93.1% in [12]. Also, the growth in [13] was 24.1%; in [14], -20.2% (active); in [15], 25.4%; in [16] it was 7.6% (active); in [17], 2.62% (active); in [18], 13.9%. For the same molecule, the growth in experiment [19] is 5.83% (active).
In the case of `CN[C@]1(c2ccccc2Cl)CCCC[C@H]1NCCCN1CCN(C)CC1`, the growth is 98.8% in experiment [1]; 111% in experiment [2]; 97.3% in [3]; 97.2% in [4]; 104% in experiment [5]; 101% in experiment [6]. Besides, the growth is 105% in [7]; 103% in [8]; 102% in [9]; 94.1% in [10]; 101% in experiment [11]; 103% in [12]. Further, the growth is 102% in [13]; 103% in [14]; 99.4% in [15]; 102% in experiment [16]; 97.8% in [17]; 99.5% in experiment [18]. Moreover, the growth in [19] was 101%.
For `COc1ccc(Nc2ccc([N+](=O)[O-])cc2[N+](=O)[O-])cc1CN(CCCl)CCCl`, the growth in experiment [1] was 0.406% (active); in experiment [2], 7.8% (active); in experiment [3], 0.0676% (active); in experiment [4] it was 30.6%; in experiment [5], 50.2%; in [6], 52.8%. Further, the growth in experiment [7] was 48.3%; in [8], 32.7%; in experiment [9], 20%; in [10], 66.7%; in experiment [11], 26.9%; in experiment [12], 22.6%. In addition, the growth in experiment [13] was 40.1%; in experiment [14] it was 55.2%; in experiment [15] it was 20.3%; in [16] it was 19.3%; in [17], 20.8%; in [18], 37.7%. For the same molecule, the growth in [19] is 53.1%.
On to `CCCCN1CCCC[C@@H]1C(=O)N[C@H](C(=O)N(C)[C@H](C[C@@H](OC(C)=O)c1nc(C(=O)NC2CCC(C(=O)OC)CC2)cs1)C(C)C)C(C)C` (some centres not stated), for which the growth in experiment [1] is 19.2%; in experiment [2], 20.4%; in experiment [3], 16.8%; in [4], 24.6%; in [5] it was 57%; in [6], 52.2%. Further, the growth is 23.9% in [7]; 39.5% in experiment [8]; -29.5% (active) in experiment [9]; 14.5% in experiment [10]; 41.2% in experiment [11]; 27.4% in [12]. Further, the growth is 40.1% in experiment [13]; -43.9% (active) in experiment [14]; 19.5% in experiment [15]; 24.6% in [16]; 14% in experiment [17]; 67.6% in [18]. Besides, in experiment [19], the growth was 24.6%.
